Reference: the supplement of paper PMC3334620
The full ranking holds about 33,000 sequences; the median of “E-score (-0.5 to 0.5)” is about -0.035, and the highest 2% start at about 0.35. Only a selection was taken, and the highest values are over-represented in it overall.

Biological target: T1, Pdr3 (UniProt P33200)
T1 sequence: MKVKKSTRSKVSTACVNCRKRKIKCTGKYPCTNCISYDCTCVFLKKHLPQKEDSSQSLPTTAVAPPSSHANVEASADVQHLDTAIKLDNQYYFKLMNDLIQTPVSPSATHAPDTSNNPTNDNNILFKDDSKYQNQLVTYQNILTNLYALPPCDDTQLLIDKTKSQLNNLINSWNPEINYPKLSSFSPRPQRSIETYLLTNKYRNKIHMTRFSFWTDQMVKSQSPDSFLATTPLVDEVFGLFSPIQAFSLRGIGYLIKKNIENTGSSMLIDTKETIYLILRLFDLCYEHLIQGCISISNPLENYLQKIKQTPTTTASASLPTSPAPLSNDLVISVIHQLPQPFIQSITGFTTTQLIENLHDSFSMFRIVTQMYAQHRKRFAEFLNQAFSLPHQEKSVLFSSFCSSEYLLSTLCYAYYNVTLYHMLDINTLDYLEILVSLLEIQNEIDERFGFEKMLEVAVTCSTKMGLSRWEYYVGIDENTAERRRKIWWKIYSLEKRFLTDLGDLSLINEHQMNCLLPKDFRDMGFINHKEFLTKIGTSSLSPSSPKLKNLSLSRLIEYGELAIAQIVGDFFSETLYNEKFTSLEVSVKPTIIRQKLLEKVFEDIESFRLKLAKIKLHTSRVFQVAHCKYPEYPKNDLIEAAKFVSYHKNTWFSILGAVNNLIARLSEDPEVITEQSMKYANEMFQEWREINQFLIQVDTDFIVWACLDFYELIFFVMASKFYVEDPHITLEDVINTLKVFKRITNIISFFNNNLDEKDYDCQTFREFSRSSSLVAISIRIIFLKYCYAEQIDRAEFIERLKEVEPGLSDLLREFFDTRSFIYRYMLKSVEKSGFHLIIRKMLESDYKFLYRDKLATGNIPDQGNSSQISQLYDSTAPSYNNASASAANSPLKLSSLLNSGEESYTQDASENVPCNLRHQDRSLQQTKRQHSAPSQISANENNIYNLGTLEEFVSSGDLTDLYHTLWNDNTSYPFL
Assay: PBM E-score (8-mer binding enrichment) (E-score (-0.5 to 0.5)); higher = stronger / more preferred TF binding
Settings: protein concentration: 200 nM; construct: GST-full length
Protocol: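 Universal 'all 10-mer' protein binding microarrays (Agilent AMADID 015681) probed with GST-tagged S. cerevisiae TFs (full-length or DBD) made by in vitro transcription/translation (PURExpress), about 100-200 nM. Bound TF was detected with fluorescent anti-GST. Each ungapped 8-mer (which stands for itself and its reverse complement) is scored by the PBM enrichment score (E-score), a modified Wilcoxon-Mann-Whitney statistic from -0.5 to +0.5, computed with the Universal PBM Analysis Suite. Scale: above 0.35 generally sequence-specific binding.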

| Sequence | PBM E-score |
| --- | --- |
| ACGCCGAC | 0.163 |
| CACGGAAA | 0.449 |
| ACTTCGGA | 0.318 |
| ATGCACAA | -0.0898 |
| CACCGACC | 0.0698 |
| GCGGAACA | 0.474 |
| ACGGAGAG | 0.319 |
| CTACAGCC | -0.129 |
| AAAAGTTG | 0.00957 |
| GCGCGGAC | 0.305 |
| AGGAAATA | 0.121 |
| GTTCGGAA | 0.431 |
| AGGGACCG | -0.128 |
| ATGAGAAG | -0.162 |
| ACGCGGAA | 0.407 |
| GTTCCTGA | -0.0384 |
| AGGGAAGC | -0.0866 |
| CGCGGCGA | 0.374 |
| AGGATCCA | -0.0311 |
| GGGAATAA | 0.199 |
| ACCGGGAT | 0.357 |
| CCCGGGGC | 0.338 |
| GATCCGGC | 0.369 |
| ACACGGAG | 0.284 |
| ATCTCTTA | -0.0707 |

| Sequence | PBM E-score |
| --- | --- |
| CTCCGGGA | 0.399 |
| ACCCTCAA | -0.158 |
| CGCCGAGA | 0.228 |
| GCGCGCGA | 0.308 |
| GACCCGAC | 0.21 |
| TGAACGAA | -0.195 |
| CGACGGAA | 0.439 |
| CCCGGCAA | 0.286 |
| CTCGGAAA | 0.372 |
| CGCGGCAC | 0.385 |
| CCGGAGTA | 0.367 |
| CATAACGC | -0.102 |
| TAAACCAA | -0.263 |
| GGTTGCCA | 0.233 |
| AATATTAA | 0.244 |
| CGGAACTA | 0.473 |
| GACCGGGA | 0.304 |
| CAGGAGAG | -0.174 |
| GTCGGATA | 0.218 |
| ATCACGGA | 0.391 |
| GGAGTAAC | 0.0889 |
| CCCCGGGG | 0.412 |
| ACAATGCA | 0.0617 |
| ATCCCGGG | 0.455 |
| ACGGAGAA | 0.265 |

| Sequence | PBM E-score |
| --- | --- |
| ATCCGTGC | 0.267 |
| CATACCCC | 0.0622 |
| CGCCGGCA | 0.339 |
| CGATTCCA | 0.112 |
| CCACGGCG | 0.182 |
| GACCGGGC | 0.0834 |
| ATCGGTTC | 0.192 |
| AAAATAAG | -0.194 |
| CTCAGACC | -0.0888 |
| GCGGATTA | 0.204 |
| AGCATTCA | -0.0565 |
| ACACTAGT | -0.167 |
| ACGCTCCG | 0.315 |
| CACAGTAC | -0.0825 |
| TAACTGTA | -0.323 |
| GACGGACC | 0.33 |
| AACCCGCC | 0.165 |
| AAAACCAA | -0.0135 |
| CTGCGGAA | 0.357 |
| CGGAAAAC | 0.375 |
| ATCCCGTA | 0.242 |
| ATGTCGGC | -0.0499 |
| CCGGCGCC | 0.37 |
| TCAGAAGA | -0.178 |
| CGCGGGGC | 0.304 |

| Sequence | PBM E-score |
| --- | --- |
| GTGGGAAA | -0.0227 |
| CGTCGTAA | -0.0777 |
| GGGAAGGA | -0.00585 |
| TCGGCCGA | 0.377 |
| ATCTAAAC | -0.113 |
| AAGCGGAA | 0.387 |
| CCGGCACC | 0.369 |
| AGATTCAT | -0.0927 |
| CAAACCGA | -0.0979 |
| AGCTCCCT | -0.178 |
| ACGCCGAT | -0.0606 |
| AGTTTCCA | 0.0305 |
| ATTCGGAG | 0.2 |
| AGCTTCCG | 0.416 |
| AATTCCCG | 0.298 |
| CATCCGCA | 0.237 |
| CCACGGGA | 0.325 |
| AAGGCTTG | -0.0886 |
| GCCTGGCC | 0.00694 |
| TATCGAGA | -0.0727 |
| GCGCGGCC | 0.219 |
| GGTATTCA | 0.0285 |
| CAGAACCG | 0.116 |
| ATGGTGAC | -0.245 |
| CTAGGAAG | -0.214 |

| Sequence | PBM E-score |
| --- | --- |
| CCTCCCGA | 0.103 |
| GTCGGAAA | 0.416 |
| AAGTTCCG | 0.445 |
| CCGCCAGC | 0.105 |
| GGCTAAAC | -0.135 |
| TGCCGTAA | -0.187 |
| GGCCGGGA | 0.39 |
| AATATTTG | 0.0496 |
| AAGAGCCC | -0.00683 |
| GGATCTCA | 0.0621 |
| CGGGATTC | 0.382 |
| GATCTTAC | -0.113 |
| CTCGCGAG | 0.192 |
| CTCCGTGC | 0.263 |
| CTGCCGCC | -0.0369 |
| ACCCGGGA | 0.448 |
| CGGATCCA | 0.413 |
| ACGCGGTC | 0.181 |
| ATCGGATA | 0.325 |
| CTAGGGAG | -0.205 |
| GCTTGGCC | -0.00234 |
| CCCGGTGC | 0.215 |
| TCGGAACA | 0.483 |
| CCGGTCGA | 0.167 |
| CCCCCGAA | -0.0602 |

| Sequence | PBM E-score |
| --- | --- |
| ACATCTCG | -0.111 |
| CGGAAGGA | 0.396 |
| ATATCCGA | 0.346 |
| AAGCCGTC | 0.178 |
| GTCCGAAA | 0.264 |
| AGAGCTCG | 0.0679 |
| GCCCTAAA | -0.219 |
| CCCAGATC | -0.145 |
| ACGGCTAG | -0.152 |
| AAATCGGA | 0.326 |
| GTCGGACA | 0.218 |
| CAATCCGC | 0.265 |
| AATTCGAT | 0.0319 |
| ACCAAATA | 0.0784 |
| CGGTTGGC | 0.161 |
| ACACCGGT | 0.14 |
| GCTCTGAA | -0.126 |
| ACATCGCG | 0.0219 |
| CTCGGTCA | 0.00197 |
| AGGCGGAG | 0.174 |
| ATCCCGAC | 0.331 |
| CGAGGTAA | 0.0804 |
| AGATTCAG | -0.0749 |
| TCCATGGA | 0.423 |
| AAGAGCAA | -0.123 |

| Sequence | PBM E-score |
| --- | --- |
| AGCGGACA | 0.154 |
| AACAGCAT | -0.0321 |
| TATCCGAA | 0.307 |
| GGAATGTA | 0.339 |
| CCCAAGAA | -0.0373 |
| ACATCCGT | 0.216 |
| GGTTCCAA | 0.273 |
| AAAACTAC | 0.179 |
| CGATTCGA | 0.143 |
| ATCGGATC | 0.301 |
| AAGTTCAG | -0.098 |
| GTTTCCAA | -0.274 |
| AATCCGCC | 0.17 |
| TCGGGAAA | 0.309 |
| AGTATTGC | -0.0115 |
| ACCGGCCG | 0.35 |
| CGGTCGAG | -0.014 |
| TATCGGAA | 0.419 |
| CATTCGGA | 0.356 |
| CACTCCTA | -0.112 |
| ATCCCACC | 0.266 |
| AAAACCCG | 0.319 |
| ATCCGTTC | 0.322 |
| CCTCCGCG | 0.445 |
